Experimental data reported in PubChem BioAssay AID1531 (NMMLSC, 2009).
About 3,300 (1.1%) of roughly 290,000 compounds were called active. What follows is part of a selection rich in actives, with near analogues and random picks from the rest. Unmarked numbers belong to inactive results. Rule as the data show it: active = binding response below about 67% or above about 130%; inconclusive = no clear call, values can overlap the other calls; inactive = in between.

biological target: Mitogen-activated protein kinase kinase kinase 2 (Homo sapiens) (UniProt Q9Y2U5); assay: modulators of MEK5 binding to wildtype MEKK2, primary screen, biochemical, multiplex bead flow cytometry, Alexa488-MEK5 (AID 1531); details: Alexa488-MEK5 binding to MEKK2 WT, at 10 µM, actives lie on both sides

| Structure (SMILES) | binding response (% of control) |
| --- | --- |
| CCc1ccc(N(CC(=O)Nc2sc3c(c2C(=O)OC)CCCC3)S(C)(=O)=O)cc1 | 93% |
| O=C(c1ccc(Cl)cc1)n1cnc2ccccc21 | 106% |
| CN1/C(=C\C(=O)c2cccnc2Cl)C(C)(C)c2ccccc21 | 95% |
| CCn1c(NCCc2ccc(OC)c(OC)c2)nc2c1c(=O)n(C)c(=O)n2C | 102% |
| COc1ccc(NC(=O)CSc2nc3ccccc3c(=O)n2C)cc1 | 105% |
| O=C(COC(=O)c1ccc(N2CCCC2=O)cc1)c1ccc(OC(F)F)cc1 | 0% [inhibitor] (active) |
| CN(CCc1ccccc1)c1ccc([N+](=O)[O-])cn1 | 102% |
| COC(=O)CCCC1=CC2=CC(=O)C(C)(OC(=O)c3cccs3)C(=O)C2=CN1c1cccc(C#N)c1 (configuration not stated) | 96% |
| CCn1c(CC(=O)Nc2ccccc2)nnc1SCC(=O)N1CCOCC1 | 96% |
| CCC(C)(C)NC(=O)C1c2ccccc2Oc2ccccc21 | 97% |
| Clc1ccccc1-c1cc(COc2ccc3ccccc3c2)no1 | -1% (active) |
| Cc1ccc(-c2nc(-c3ccncc3)no2)c(C)c1 | 104% |
| O=C(c1cccc([N+](=O)[O-])c1)N1CCN(C(=O)c2ccco2)CC1 | 99% |
| Oc1c(C=Nc2cccc3nsnc23)ccc2ccccc12 | 31% [inhibitor] (active) |
| CN(C)CCCn1c(SCc2ccc(Cl)cc2)nnc1-c1ccncc1 | 109% |
| O=C(Nc1c2c(nn1-c1cccc(Cl)c1)CS(=O)(=O)C2)c1cccs1 | 81% |
| CN(C)CCN(C(=O)C1=COCCO1)c1nc2ccc(Cl)cc2s1 | 111% |
| Cc1cccc(OCC(=O)NCC(=O)N/N=C/c2ccc(N(C)C)cc2)c1 | 106% |
| CCOc1cc2ccccc2cc1C(=O)Nc1ccccn1 | 108% |
| CC(=O)N1CC(=O)N(CC(=O)Nc2ccc(Br)cc2)C1=S | 97% |
| CCc1cccc(C)c1NS(=O)(=O)c1c(C)nc2sccn2c1=O | 101% |
| Clc1cccc(N=C2NN=C(c3ccc4c(c3)OCCO4)CS2)c1 | 97% |
| Cc1cccc2sc(N(CCCN(C)C)C(=O)CCS(=O)(=O)c3ccccc3)nc12 | 119% |
| COc1ccc(CCn2c(NCCCN3CCOCC3)nc3c2c(=O)[nH]c(=O)n3C)cc1 | 103% |
| CC(C)c1ccc(C(=O)NCCCc2ccccc2)cc1 | 2% [inhibitor] (active) |

| Structure (SMILES) | binding response (% of control) |
| --- | --- |
| COC(=O)C(C)NC(=O)COc1ccc2ccccc2c1 (configuration not stated) | 95% |
| COCC1CCN(C(=O)CCc2nnc(C3(c4ccc(Cl)cc4)CCC3)o2)C1 (configuration not stated) | 103% |
| COc1cc(NC(=O)c2cccnc2SC)cc(OC)c1 | 101% |
| CCC1CCCCN1CCCNC(=O)Cn1nc(-c2ccccc2)ccc1=O (configuration not stated) | 108% |
| C=CC1=C(C(=O)O)N2C(=O)[C@@H](NC(=O)/C(=N/OCC(=O)O)c3csc(N)n3)[C@H]2SC1 | 98% |
| Cc1cc(/C=C2/C(=N)N3C(=NC2=O)SN=C3S(C)(=O)=O)c(C)n1-c1ccccc1 | -2% (active) |
| C#CCOCCOCCOCCNc1nc(N2CCN(C(=O)[C@H](C(C)C)n3cc(CCO)nn3)CC2)nc(N2CCN(C(=O)[C@H](C(C)C)n3cc(CCO)nn3)CC2)n1 | 97% |
| COc1ccc2c(c1)CCNC2Cc1ccc(OC)c(O)c1 (configuration not stated) | 96% |
| CCOc1ccc(C)cc1S(=O)(=O)NC1CCCCCC1 | 106% |
| CCc1ccc(-c2cc3c(=O)n(CC(=O)NCCCN4CCN(Cc5ccccc5)CC4)nc(C)n3n2)cc1 | 141% (active) |
| CN(C)c1ccc(/C=C2\NC(=S)N(Cc3ccccc3)C2=O)cc1 | 72% [inhibitor] (active) |
| CCN1/C(=C/c2ccc3ccc(C)cc3[n+]2CC)Sc2ccccc21 | 74% |
| CC1CCN(c2ccc([N+](=O)[O-])cc2C(N)=O)CC1 | 95% |
| COc1ccc(N2CCN(C3CCCCC3NS(=O)(=O)c3ccccc3)CC2)cc1 (configuration not stated) | 105% |
| CN(Cc1ccco1)S(=O)(=O)c1nnc(NC(=O)c2ccccc2)s1 | 96% |
| CC(=O)Nc1ccc(Nc2ncnc3c2nnn3Cc2ccccc2Cl)cc1 | 107% |
| O=C(NC(=S)NC1CCCCC1)c1ccc(Cl)cc1 | 103% |
| O=C(Nc1cccc(Br)c1)c1ccc2snnc2c1 | 97% |
| CCOc1ccccc1N1CCN(C(=S)Nc2ccc(S(N)(=O)=O)cc2)CC1 | 102% |
| O=C1CCNCCN1[C@H](CO)Cc1ccccc1 | 110% |
| COc1ccc(S(=O)(=O)NC(C)C(=O)NCc2ccncc2)cc1Cl (configuration not stated) | 98% |
| CS(=O)(=O)N(Cc1nc2sc3c(c2c(=O)[nH]1)CCCC3)C1CCCCC1 | 99% |
| CSc1nc2ccc(S(=O)(=O)N3CCc4ccccc43)cc2s1 | 98% |
| COc1ccccc1CCNS(=O)(=O)c1cc2c3c(c1)C(C)C(=O)N3CCC2 (configuration not stated) | 85% |
| O=c1[nH]cccc1-c1nc2ccccc2n1Cc1ccc(Cl)cc1 | 105% |

| Structure (SMILES) | binding response (% of control) |
| --- | --- |
| CCOc1ccc(N/C=C/C(=O)c2ccccc2)cc1 | 109% |
| Cc1ccc(-c2nc3ccccc3[nH]2)cc1NC(=O)c1sc2ccccc2c1Cl | 98% |
| CC(=O)N(CCCN(C)C)c1nc2ccc(C)cc2s1 | 104% |
| Cc1cc(OCC(=O)Nc2c(C)n(C)n(-c3ccccc3)c2=O)ccc1[N+](=O)[O-] | 97% |
| Cc1ccc(NC(=O)COc2ccc(-n3ccnc3)cc2)cc1Cl | 153% (active) |
| Cc1ccc(CN(N=Nc2nonc2N)c2nonc2N)c(C)c1 | 92% |
| CC(=O)Nc1ccc(NC(=O)COc2ccc(-c3ccccc3)cc2)cc1 | 97% |
| COc1cccc(-c2cccc(NC(=O)C3CCN(C4CCC4)CC3)c2)c1 | 104% |
| O=C(CN(Cc1ccccc1)C(=O)CCC(=O)Nc1ccccn1)NCCc1ccccc1 | 107% |
| COc1ccc(NC2CCCN(C(=O)c3ccncc3)C2)cc1 (configuration not stated) | 97% |
| O=C(Nc1cccc(Cl)c1)c1cc(S(=O)(=O)N2CCCCC2)c[nH]1 | 100% |
| N=c1c2c(-c3ccccc3)c(-c3ccccc3)n(Cc3ccccc3)c2ncn1CCCO | 155% (active) |
| N=c1c2c(-c3ccccc3)c(-c3ccccc3)oc2ncn1Cc1ccco1 | 92% |
| C/C(=N\NC(=O)C1(C)CC1(Br)Br)c1ccc(C)cc1C (configuration not stated) | 98% |
| Cc1cccc(OCC(O)CN2CCN(CCN3C(=O)c4cccc5cccc(c45)C3=O)CC2)c1C (configuration not stated) | 146% (active) |
| O=C(c1noc2c1CCCC2)N1CCc2ccccc2C1 | 97% |
| CCc1ccc(-c2nn(-c3ccccc3)cc2CSC(=N)N)cc1 | 140% (active) |
| CN(C)CCCN(C(=O)COc1ccccc1)c1nc2c(Cl)cccc2s1 | 338% (active) |
| O=C(Nc1cccc(-c2cccc(Cl)c2)c1)C1CCN(C2CCC2)CC1 | 151% (active) |
| CCOC(=O)c1c(-c2ccccc2)csc1NC(=S)NC(=O)c1ccccc1 | 13% [inhibitor] (active) |
| CCN(CC)CCC(c1cc(OC)c(OC)c(OC)c1)c1c(OC)cc(OC)c2c(-c3ccccc3)cc(=O)oc12 (configuration not stated) | 90% |
| CCCCN(CCCC)CCCNC(=O)CN1C(=O)COc2ccc(S(=O)(=O)N3CCC(C)CC3)cc21 | 96% |
| O=C(NCCCN1CCOCC1)c1cc(-c2ccc(Cl)cc2)on1 | 103% |
| CCOc1ccc(C(=O)COC(=O)c2ccc(-n3cnnn3)cc2)cc1 | 99% |
| O=C(NCCCN1CCCCCC1)C1CC(=O)N(C2CCCC2)C1 (configuration not stated) | 162% (active) |

| Structure (SMILES) | binding response (% of control) |
| --- | --- |
| CCc1ccc2nc(N(CCCN(C)C)C(=O)c3ccc4c(c3)OCCO4)sc2c1 | 116% |
| O=C(OCC1O[C@@H](OC(=O)c2cc(O)c(O)c(O)c2)[C@@H](OC(=O)c2cc(O)c(O)c(O)c2)[C@@H](OC(=O)c2cc(O)c(O)c(O)c2)[C@@H]1OC(=O)c1cc(O)c(O)c(O)c1)c1cc(O)c(O)c(O)c1 (some centres not stated) | 62% [inhibitor] (active) |
| Cc1ccc(N2C(=O)CC(N3CCSCC3)C2=O)c(C)c1 (configuration not stated) | 62% [inhibitor] (active) |
| CCOC(=O)c1ccc(Nc2cc3ccccc3c(=O)[nH]2)cc1 | 99% |
| COCCNC(=S)Nc1cc(S(=O)(=O)N2CCOCC2)ccc1N1CCCCC1 | 103% |
| COC(=O)c1cc(NC(=O)c2ccco2)ccc1N1CCOCC1 | 99% |
| O=C(Nc1cn(-c2ccccc2)nc1-c1ccccc1)c1ccccc1 | 96% |
| CC(=O)Nc1ccc(N2CCOCC2)c(C(=O)Nc2cccc(C)c2)c1 | -1% [inhibitor] (active) |
| Cc1cc(-c2csc(N)n2)c(C)n1Cc1ccccc1 | 89% |
| COC(=O)c1[nH]c2cccc(C)c2c1NC(=O)CN1CCCc2ccccc21 | 18% [inhibitor] (active) |
| CCCCNC(=O)N(O)C1N(/N=C/c2ccccc2O)C(=S)SC1(C)C (configuration not stated) | 101% |
| CN=c1scc(-c2cc(OC)ccc2OC)n1/N=C/c1c(C)[nH]c2ccccc12 | 10% (active) |
| COc1ccc(NC(=O)Cn2nnc(C(=O)NCCc3ccc(OC)c(OC)c3)c2N)cc1 | 2% [inhibitor] (active) |
| Cc1cc(C(=O)NCCCc2ccccc2)no1 | 99% |
| COc1cc2c(cc1OC)C(c1ccncc1)CC(=O)N2 (configuration not stated) | 117% |
| CCOC(=O)c1c(-c2ccccc2)oc2cc(Br)c(O)c(C=O)c12 | 94% |
| Cc1cc(C)cc(OCC(=O)NCc2cc(C)nc3ccccc23)c1 | 103% |
| CCOC(=O)N1CCC(NC(=O)CCc2ccccc2)CC1 | 107% |
| Cc1cc(C(=O)NC2CCN(Cc3ccccc3)CC2)n[nH]1 | 98% |
| COc1ccc(S(=O)(=O)N2CCOCC2)cc1C(=O)NC1CCCCC1 | 104% |
| COCCNC(=S)N/N=C/c1c(C)[nH]c2ccccc12 | 24% (active) |
| COc1ccccc1OCC(O)CN1CCOCC1 (configuration not stated) | 109% |
